Potency and affinity values are given separately.
Tests used:
[1] = test system: Klebsiella pneumoniae; details: Concentration 32 ug.mL-1;; ASSAY_TEST Inhibition of Bacterial Growth; detection method Absorption (OD600); MEDIA CAMHB; plate type 384well; NBS; CORNING #3640; time 18 hr
[2] = test system: Candida albicans; details: Concentration 32 ug.mL-1; ASSAY_TEST Inhibition of Fungal Growth; detection method Absorption (OD530)
[3] = test system: Cryptococcus neoformans; details: Concentration 32 ug.mL-1; ASSAY_TEST Inhibition of Fungal Growth; detection method Resazurin; Absorption (OD600-OD570); plate type 384well; NBS; CORNING #3640

| Compound | Inhibition [1] [%] | Inhibition [2] [%] | Inhibition [3] [%] |
| --- | --- | --- | --- |
| CCC(C)NC(=O)Cn1nc2n(Cc3cccs3)c(=O)c3sccc3n2c1=O (stereo not drawn) | 6.55 | 0.06 | -19.39 |
| COc1ccc(N(Cc2ccc(C)cc2)S(=O)(=O)c2ccc3nnc(C)n3c2)cc1 | -1.06 | 4.08 | -1.52 |
| Cc1ccc(NC(=O)Cn2nc3c(N4CCCC4)nccn3c2=O)cc1Cl | 13.96 | 0.98 | -21.34 |
| Cc1ccc(-c2nc(CSc3nc4ccccc4n4c(C(C)C)nnc34)c(C)o2)cc1 | 3.51 | 2.71 | -13.81 |
| COC(=O)c1ccccc1NC(=O)Cn1nc2c(SC3CCCCC3)nccn2c1=O | 12.08 | 1.97 | -21.3 |
| Cc1cc(C)cc(NC(=O)Cn2nc3c(N4CCCC4)nccn3c2=O)c1 | 18.22 | 0.29 | -23.65 |
| COCCCNC(=O)CSc1nnc2c(=O)n(Cc3ccccc3)ccn12 | 17 | 2.41 | -23.49 |
| CCCCOc1ccc(-c2cc3c4nnc(SCC(=O)Nc5ccc(F)cc5)n4ccn3n2)cc1 | 3.87 | -1.37 | -16.65 |
| O=c1c2nnc(-c3ccc([N+](=O)[O-])cc3)n2ccn1-c1ccc(F)c(F)c1 | 12.52 | 2.2 | -9.46 |
| O=c1c2sccc2n2c(=O)n(Cc3ccccc3Cl)nc2n1Cc1cccs1 | -3.57 | 32.61 | -5.81 |
| O=C(CSc1nnc2c(=O)n(-c3ccc(Br)cc3)ccn12)c1c[nH]c2ccccc12 | 21.01 | 3.35 | -16.54 |

— ChEMBL document CHEMBL4513146, “CO-ADD screening of Karazin Kharkiv National University (Ukraine) compounds”
